In the library only some 7.5% were active in any assay of this set; here they are far more common.
Giardia FBPA inh – inhibitors of Giardia lamblia fructose-1,6-bisphosphate aldolase; A8B2U2; purified Giardia FBPA; AID 2451; actives 0.71% (n = 290,000); Potency, µM (highest dose often 59.6 µM), inactives show at the highest dose activity, negative = inhibition, hits mostly inhibitors; also: potency is read from the fitted curve at half-maximal effect; nearly all actives have a fitted effect of over 55% in size
Target sequence (A8B2U2 whole entry, looked up): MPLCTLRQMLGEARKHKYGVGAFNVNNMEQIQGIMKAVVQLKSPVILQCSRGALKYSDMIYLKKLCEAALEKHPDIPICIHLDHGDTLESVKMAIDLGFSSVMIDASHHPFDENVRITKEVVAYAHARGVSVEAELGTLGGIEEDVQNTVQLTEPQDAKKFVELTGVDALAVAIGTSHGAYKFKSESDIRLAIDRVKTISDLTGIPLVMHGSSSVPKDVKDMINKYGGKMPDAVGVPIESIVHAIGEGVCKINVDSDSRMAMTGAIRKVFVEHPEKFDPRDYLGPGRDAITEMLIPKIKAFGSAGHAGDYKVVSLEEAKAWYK
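Giardia FBPA (40 nM reagent) was preincubated 10 min at RT with compound (up to 57.5 uM final), then substrate plus GAPDH/TPI/NAD/arsenate coupling system with diaphorase/resazurin was added; resorufin fluorescence (525/598 nm) was read after 20 min.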
FMDV antiviral – blocks foot and mouth disease virus; FMDV antiviral cell-based qHTS; Potency, µM (doses to about 57.9 µM), for the others: at the highest dose activity change, negative = inhibition, actives largely listed as inhibitors; actives 1.2% (n = 410,000); AID 1159524; calls by dose curve; tested in HEK293T cells; also: read-out not given here; potency is read from the fitted curve at half-maximal effect; nearly all actives have a fitted effect of over 45% in size
HCMV antiviral – inhibitors of human cytomegalovirus | HFF cells, HCMV-luciferase reporter, 72 h; active compounds read low | activity change, negative = inhibition, % at 57.5 µM | actives 4.5% (n = 410,000); in the data active = activity change below about -60%; inconclusive = no clear call, values can overlap the other calls; inactive = above about -39%
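Steps: HFFs plated, 16 h 37C; compounds added; HCMV-luciferase added to MOI 1 PFU/cell; 72 h 37C; OneGlo reagent, 5 min room temperature; luminescence read, normalized to controls.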
HCV inh – HCV inhibition; Huh7.5.1 HCVcc-Cre infection, luciferase reporter, 44 h; AID 651820; Potency, µM (doses to about 41.8 µM), without a hit: at the top dose activity change, negative = inhibition, usual class: inhibitors; actives 3.4% (n = 340,000); also: potency is read from the fitted curve at half-maximal effect
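HCVcc-Cre virus at an moi near 0.5 was added right after compound to cells cultured 4 h from seeding (1,000 cells/well). Luciferase activity was determined 44 h later, 15 min after substrate addition at RT.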
VACV mCherry inh – vaccinia inhibition (mCherry reporter); Vaccinia virus mCherry reporter infection, fluorescence; Potency, µM (series often up to 36.5 µM), for the others: at the highest dose activity change, negative = inhibition, usual class: inhibitors; actives 0.63% (n = 310,000); AID 720579; calls by dose curve; tested in A549 cells; also: potency is read from the fitted curve at half-maximal effect; nearly all actives have a fitted effect of over 35% in size
Vaccinia Venus – vaccinia inhibition (Venus reporter); Vaccinia virus Venus reporter expression, fluorescence; Potency, µM (series often up to 36.5 µM), for inactives: at the highest dose activity change, negative = inhibition, actives largely listed as inhibitors; actives 0.46% (n = 330,000); AID 720580; calls by dose curve; tested in A549 cells; also: potency is read from the fitted curve at half-maximal effect; nearly all actives have a fitted effect of over 30% in size
The depositor's hits bear a star; i = inactive; ? = inconclusive; . = not tested or not shown; ! = not active in a repeat; [ ] = another dose, or the depositor's remark. Unless noted, calls follow the shape of the dose curve; as a rule, active = well fitted curve in the direction sought with a large enough effect; inconclusive = small, poorly fitted or top-dose-only effect, or another doubt; inactive = no such curve, though single readings can be large; an effect the other way counts as inactive or inconclusive. % is scaled to controls: 0 for no effect and ±100 for the full control effect.

SMILES	Giardia FBPA inh	FMDV antiviral	HCMV antiviral	HCV inh	VACV mCherry inh	Vaccinia Venus
Cc1ccc(C(=O)CC(=O)c2ccc(C)cc2O)cc1	-7%	62%	49	?	i	-17%
Cc1ccccc1NC(=S)c1nc2ccccc2[nH]1	?	7%	16	?	-20%	-12%
Cc1oc(-c2ccc(C(=O)NCc3ccc(N(C)C)cc3)cc2)nc1COc1ccccc1	.	-17%	2	.	-14%	-13%
O=C(O)CCNc1ccc(NCCC(=O)O)c2c1C(=O)c1ccccc1C2=O	-15%	?	-72*	-8%	-9%	20%
CCCNC(=O)CN1C(=O)NC(CCSC)C1=O (centres undefined)	4%	-7%	0	5%	i	-8%
COc1ccc(-n2c(SCC(=O)O)nc3sc4c(c3c2=O)CCCC4)cc1	-1%	-10%	-12	5%	-2%	-7%
CSCC[C@H](NC(=O)[C@H](Cc1ccccc1)NC(=O)[C@H](Cc1cnc[nH]1)NC(=O)CNC(=O)[C@@H](NC(=O)[C@H](C)NC(=O)[C@H](Cc1c[nH]c2ccccc12)NC(=O)[C@H](CC(C)C)NC(=O)[C@H](CC(N)=O)NC(=O)CN)[C@@H](C)O)C(N)=O	0%	.	.	.	.	.
CCOC(=O)N1CCC(NC(=S)Nc2ccc3nc(N4CCN(C)CC4)cc(C)c3c2)CC1	1%	9%	-31	10µM*	?	-19%
Cc1[nH]c2ccccc2c1C(=O)COC(=O)c1ccccc1O	.	5%	10	11µM*	i	-20%
CCc1cc(-c2nnn(CCC3COCCO3)c2CC)ccc1-c1cn(CCc2c[nH]c3ccccc23)nn1 (centres undefined)	.	0%	-80*	.	-25%	?
Cc1ccc(C)c(Cn2c(=O)n(-c3ccccc3)c(=O)c3c4c(sc32)CCCC4)c1	.	8%	4	.	-16%	-20%
CN1CCN(c2ccc(NC(=O)N3CCc4ccccc43)cc2)CC1	6%	18µM*	-78*	8%	-30%	-20%
COc1ccccc1OCC(O)Cn1c(=N)n(CCN2CCCCC2)c2ccccc21 (centres undefined)	2%	-28%	?	2.5µM*	.	.
CC(C)(C)OC(=O)N1CCC(c2c(C(=O)N3CCN(c4ccccc4)CC3)cnn2-c2ccccc2)CC1	.	-5%	?	.	-11%	-13%
Cc1cc2ccccc2c(=O)n1CC(=O)N(C)c1ccc(F)cc1	-2%	1%	-103*	7%	-17%	-5%
Cn1cc(C(=O)c2ccc(Cl)cc2Cl)cc1C(=O)N/N=C(\N)COc1ccccc1	24%	-27%	-24	-23%	.	?
COc1ccccc1NC(=O)c1ccc(C(=O)Nc2ccccc2OC)nc1	-4%	-16%	-6	-12%	i	8%
CCC(=O)Nc1nnc(C(C)(C)C)s1	5%	-14%	25	12%	.	.
COc1ccccc1-c1ccc(C(=O)N(C)CC2COCCO2)c(N2CCN(c3ccccc3F)CC2)n1 (centres undefined)	.	-12%	.	.	-7%	-11%
Cc1cc(C(=O)N/N=C/c2ccc[nH]2)n[nH]1	-23%	0%	?	1.4µM*	i	-9%
COc1ccc2nc(N/C(N)=N/C(=S)Nc3ccccc3)nc(C)c2c1	2%	-20%	-31	11µM*	-30%	-18%
COc1cc(/C=C2\SC(N)=NC2=O)cc(Cl)c1O	4%	-4%	-2	-7%	.	.
c1ccc(COc2ncnc3c2ncn3CCCNCC(c2ccccc2)c2ccccc2)cc1	.	?	-29	.	?	14µM*
CCN(CC)CCCNC(=O)c1cc2nc3c(c(C(F)(F)F)n2n1)CCc1ccccc1-3	2%	-9%	?	1.6µM*	-16%	-7%
CCCc1nnc(NC(=O)c2nc(SCC)ncc2Cl)s1	.	-17%	-3	.	-14%	-4%
SMILES	Giardia FBPA inh	FMDV antiviral	HCMV antiviral	HCV inh	VACV mCherry inh	Vaccinia Venus
O=c1cc(CN2CCN(c3ccc(F)cc3)CC2)c2cc3c(cc2o1)CCCC3	.	-12%	-62*	16%	.	.
O=S(=O)(NC1CCCC1)c1ccccc1Br	1%	41%	-97*	19%	i	-3%
CN1C(=O)c2ccccc2Sc2ccc(NC(=O)N3CCN(c4ccc(F)cc4)CC3)cc21	.	-7%	-97*	.	?	?
Cc1nc2cccnc2n1-c1cccc(C(=O)N2CCN(c3ccc(Cl)cc3)CC2)c1	.	13µM*	?	.	-26%	-28%
COC(=O)c1ccc(C(/C=C/[C@@H](C)C(=O)NCCN2CCCC2)NC(=O)OCc2ccccc2)cc1 (some centres undefined)	5%	.	.	.	.	.
O=C1C(Cc2ccccc2)Nc2ncnc(N3CCOCC3)c2N1Cc1ccccc1 (centres undefined)	.	0%	-101*!	-6%	24%	-12%
Oc1ccc(-[n+]2c(-c3ccccc3)cc(-c3ccccc3)cc2-c2ccccc2)cc1	.	10µM*	-97*	8.9µM*	-9%	?
O=C1NCCN1c1ccccc1	.	-4%	-79*	10%	-14%	-1%
CNc1cncc(-c2cccc(C(=O)NC3CC3)c2)n1	.	22%	17	.	1%	-1%
CC(C)CN(CCNC(=O)c1cc(-c2ccc(Cl)s2)nc2ccccc12)CC(C)C	.	-10%	-17	.	-25%	-18%
Cc1ccc(-c2nn(-c3ccccc3)cc2C2CC(c3ccccc3)=NN2C(=O)CCC(=O)O)cc1 (centres undefined)	11%	-9%	-38	18%	-1%	-20%
O=C(O)c1cccc(NC(=O)c2ccc3c(c2)C(=O)N(CC2CCCO2)C3=O)c1 (centres undefined)	3%	16µM*	-108*	2%	.	.
CCCOc1cccc(C2c3c(oc4ccc(F)cc4c3=O)C(=O)N2c2nc(C)c(C(C)=O)s2)c1 (centres undefined)	.	-4%	-16	.	-6%	-15%
CSc1cccc(NC(=S)N2CCC(c3ccccc3)C2)c1 (centres undefined)	2%	15%	-82*	-29%	-1%	-14%
O=C(c1n[nH]c(=O)c2ccccc12)N1CCN(S(=O)(=O)c2ccccc2Cl)CC1	.	?	36	-6%	.	.
C=C1CC[C@H](O)C/C1=C/C=C1\CCC[C@]2(C)[C@@H]([C@H](C)CC[C@@H](O)C(C)(C)O)CC[C@@H]12	5%	.	.	.	.	.
Cc1ccc(Nc2nc(-c3ccncc3)nc3ccccc23)cc1	2%	-25%	-1	-62%	?	-1%
CCCCn1c(/C=N/Nc2nc3ccccc3[nH]2)nc2ccccc21	26%	-19%	-37	?	?	11µM*
CCCCCCC[n+]1ccc(C)c2ccccc21	.	.	.	.	?	-27%
COCCN1CC(C(=O)NCCc2nc(C)c(C)s2)CCC1=O (centres undefined)	.	-1%	-16	3%	-11%	-11%
